# Screening data as filed in PubChem.
# TEAD-YAP block: TEAD-YAP interaction inhibition, primary screen, TEAD-YAP interaction inhibitor project, luminescence, HEK-TIYL cells | TEAD-Gal4/YAP UAS-luciferase luminescence | inhibition, % at 9.12 µM | 640,000 tested, 1.4% active | AID 1259422, 2018; in the data active = inhibition above about 32%;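 note: 0% = median of test compound wells and 100% = reference inhibitor wells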
# MITF inh: MITF inhibitors, primary screen, biochemical, AlphaScreen, human | Microphthalmia-associated transcription factor (Homo sapiens), O75030 | AlphaScreen MITF homodimerization, bead proximity signal | inhibition, % at 2.6 µM | 650,000 tested, 0.91% active | AID 1259374, 2018; in the data active = inhibition above about 50%;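 note: 0% = vehicle wells with protein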
# GPR151 ag: activators of human GPR151, primary screen, cell-based, PathHunter beta-arrestin, luminescence. AID 1508602, 2020. activation, % at 11.2 µM. 650,000 tested, 1% active. PathHunter beta-arrestin GPR151 cells; in the data active = activation above about 4.9%;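 note: 0% = median of compound wells and 100% = cells with positive control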
# FBW7 activator: FBW7 E3 ligase activators, primary screen, biochemical, AlphaScreen, human. normalized activity (activation), % at 26.1 µM. AID 1259310, 2017. F-box/WD repeat-containing protein 7 (Homo sapiens), Q969H0. 650,000 tested, 0.13% active. AlphaScreen FBW7–phospho-cyclin E peptide binding, activator screen; in the data active = normalized activity above about 1.9%;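 note: purified mutant Fbw7 with reduced substrate affinity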
# Target sequence (Q969H0 whole entry, looked up): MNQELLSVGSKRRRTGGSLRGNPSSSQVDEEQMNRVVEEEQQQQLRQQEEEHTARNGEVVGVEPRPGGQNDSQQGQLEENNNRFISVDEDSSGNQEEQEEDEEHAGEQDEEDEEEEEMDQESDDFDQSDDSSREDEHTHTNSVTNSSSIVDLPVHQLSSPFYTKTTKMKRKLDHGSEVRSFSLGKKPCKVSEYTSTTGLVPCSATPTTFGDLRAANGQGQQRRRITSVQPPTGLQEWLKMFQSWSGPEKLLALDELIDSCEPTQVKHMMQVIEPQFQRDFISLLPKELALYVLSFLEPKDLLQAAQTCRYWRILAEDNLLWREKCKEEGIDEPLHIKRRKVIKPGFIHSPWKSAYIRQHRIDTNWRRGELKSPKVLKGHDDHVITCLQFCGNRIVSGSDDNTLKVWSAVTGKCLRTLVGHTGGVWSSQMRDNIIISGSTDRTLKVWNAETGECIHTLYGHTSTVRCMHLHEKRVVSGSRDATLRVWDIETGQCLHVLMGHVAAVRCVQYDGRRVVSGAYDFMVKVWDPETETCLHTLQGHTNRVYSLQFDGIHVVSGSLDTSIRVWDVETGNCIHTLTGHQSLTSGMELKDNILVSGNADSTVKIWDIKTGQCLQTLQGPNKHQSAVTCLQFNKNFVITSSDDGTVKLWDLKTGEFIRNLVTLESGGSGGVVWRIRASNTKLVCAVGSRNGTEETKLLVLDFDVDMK
# MITF confirm: MITF inhibitors, retest of hits, confirmation, biochemical, AlphaScreen, triplicate. AID 1259372, 2018. 4,700 tested, 16% active. AlphaScreen MITF homodimerization, biotin/His-MITF beads. shares compounds with MITF inh. inhibition, % at 2.6 µM;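 active = inhibition above a cutoff derived from the DMSO control wells, cut at about 28% in these data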;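 note: 0% = MITF dimer wells with DMSO only; inhibitors lower the bead chemiluminescence by keeping MITF from dimerizing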
# AS interf ctr: AlphaScreen optical interference compounds, counter-screen for MITF inhibitor project, biochemical, triplicate. shares compounds with MITF inh. LysRS AlphaScreen counterscreen, signal interference. inhibition, % at 2.6 µM. 4,700 tested, 7.6% active;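 active = inhibition above a cutoff derived from the DMSO control wells, cut at about 30% in these data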
# Numbers without * were called inactive; . = no result given. Most compounds without a hit are left out; they make up all but 3.5% or so of the library.
SMILES,TEAD-YAP block,MITF inh,GPR151 ag,FBW7 activator,MITF confirm,AS interf ctr
O=C(c1ccncc1)N1CCN(CC2CC=CCC2)CC1 (stereo not given),7,73*,0,0,-6,0
CCCCCC(=O)CC[C@@H]1[C@@H](C/C=C\CCCC(=O)O)[C@@H](O)C[C@@H]1O,.,56*,-2,.,0,12
COc1ccc(C(=O)N2CCN(Cc3cccnc3)CC2)cc1,-2,67*,1,0,8,18
Cc1ccc(C)n1-c1ccc(Cl)c(C(=O)O)c1,0,1,0,-1,.,.
COc1cccc(CN2CCC(C(=O)NC3CCCCCC3)CC2)c1,5,65*,0,0,15,18
O=C(c1cccnc1)N1CCN(Cc2ccco2)CC1,2,53*,1,0,-16,5
CN(Cc1ccsc1)C1CCN(c2ccc(CC(=O)N3CCC(O)CC3)cc2)CC1,3,0,0,0,.,.
c1ccc(Cc2nnc3sc(-c4ccco4)nn23)cc1,-16,1,4,0,.,.
Cc1ccc(OCCn2cncn2)c(I)c1,-1,60*,0,1,8,12
Cc1ccc(C2=Nc3ccccc3N=C(c3cccc([N+](=O)[O-])c3)C2)c(O)c1,-3,13,2,0,.,.
Cc1ccc2c(c1)c(=O)c1ccccc1n2CC(=O)Nc1ccc(F)cc1F,-1,77*,-1,0,4,5
O=[N+]([O-])c1cccc(CN2CCN(Cc3ccccn3)CC2)c1,-2,101*,0,0,-8,-2
COc1ccc(C(=O)N2CCN(Cc3cccnc3)CC2)cc1OC,7,78*,-1,0,17,8
COc1ccc(-c2c(C)oc3cc(OCC(N)=O)ccc3c2=O)cc1OC,4,61*,-1,0,0,7
CC(C)CCN(Cc1cc([N+](=O)[O-])cc2c1OCOC2)S(=O)(=O)c1ccccc1F,-5,8,2,0,.,.
O=C(NCc1ccc2c(c1)OCO2)C1(S(=O)(=O)c2ccc(Cl)cc2)CC1,10,88*,1,0,-2,-4
Cc1onc(-c2c(Cl)cccc2Cl)c1C(=O)NC(C)C,3,10,0,0,.,.
Cc1nn(-c2ccc(F)cc2)c(C)c1CNCc1ccccc1,-3,70*,0,0,25,10
Fc1cccc(-c2nc3ccccc3[nH]2)c1,-43,1,-5,0,.,.
c1ccc(CN2CCC(NCc3ccncc3)CC2)cc1,-1,63*,-1,0,8,13
O=C(c1csc(-n2cccc2)n1)N1CCN(c2ccccn2)CC1,2,60*,-1,0,14,9
Cc1nc2c(C(=O)NCc3ccccc3)cnn2c(C)c1Cc1ccccc1Cl,2,15,1,1,.,.
O=C1c2cccnc2C(=O)N1c1ccc(F)cc1,3,51*,1,-1,2,15
COc1cc(Nc2ccnc(Nc3cccc(N(C)C)c3)n2)cc(OC)c1OC,11,12,1,0,.,.
C#CCn1c(=NC(=O)c2cc(=O)c3ccccc3o2)sc2cc(S(N)(=O)=O)ccc21,-9,-13,3,0,.,.
CCCCNC(=O)CCc1c(C)nc2cc(-c3ccccc3)nn2c1C,-12,-7,1,0,.,.
Cc1nnc(NC(=O)c2ccccc2Cl)s1,-33,14,0,0,.,.
CCC(=O)NC(c1cccc([N+](=O)[O-])c1)c1ccc2cccnc2c1O (stereo not given),4,17,1,-1,.,.
CN1CCN(CC(=O)Nc2nc3ccccc3s2)CC1,-15,51*,0,0,7,14
